Of roughly 7,900 targets only a part is listed; those with a hit were picked by preference. About 0.6% of all pairs of compound and target were hits.
What follows are targets tested with CCCS(=O)(=O)Nc1ccc(F)c(C(=O)c2c[nH]c3ncc(-c4ccc(Cl)cc4)cc23)c1F [vemurafenib] (assay: log2 fold change, soluble protein after heating vs DMSO (PISA); higher = thermal stabilisation; K562 cells, 10 uM, 30 min; active = over 0.2 and 3.5 SD of the protein, either way, in both replicates (recomputed)).
How it was run: (§1)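 K562 cells at 2×10^6 cells/mL were treated for 30 min with 10 μM compound, and aliquots were heated for 3 min over 48°C-58°C before pooling. Extraction used PBS with 0.5% NP-40 at 4°C, and soluble protein was the supernatant after 21,000xg for 90 min, measured by TMTpro 16plex LC-MS/MS with channel sums equalised. Thermal stability values, relative to control samples and from duplicates, are log2 fold changes.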

Chain of UniProt Q8NHS3 (Q8NHS3 whole entry, looked up): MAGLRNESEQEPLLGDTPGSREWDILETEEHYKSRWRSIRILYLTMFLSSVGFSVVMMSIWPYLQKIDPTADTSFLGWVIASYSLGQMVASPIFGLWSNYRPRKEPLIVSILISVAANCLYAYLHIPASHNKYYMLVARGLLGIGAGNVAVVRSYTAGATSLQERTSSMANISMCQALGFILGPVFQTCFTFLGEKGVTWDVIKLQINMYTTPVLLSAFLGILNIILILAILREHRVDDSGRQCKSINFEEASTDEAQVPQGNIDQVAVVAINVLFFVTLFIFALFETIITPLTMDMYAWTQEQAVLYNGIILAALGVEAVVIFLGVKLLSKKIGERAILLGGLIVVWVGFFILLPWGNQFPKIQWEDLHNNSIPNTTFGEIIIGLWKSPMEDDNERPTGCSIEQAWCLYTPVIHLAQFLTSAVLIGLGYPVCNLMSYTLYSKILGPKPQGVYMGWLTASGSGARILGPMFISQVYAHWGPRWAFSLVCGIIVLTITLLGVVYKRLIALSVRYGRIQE
Chain of UniProt P28290 (P28290 whole entry, looked up): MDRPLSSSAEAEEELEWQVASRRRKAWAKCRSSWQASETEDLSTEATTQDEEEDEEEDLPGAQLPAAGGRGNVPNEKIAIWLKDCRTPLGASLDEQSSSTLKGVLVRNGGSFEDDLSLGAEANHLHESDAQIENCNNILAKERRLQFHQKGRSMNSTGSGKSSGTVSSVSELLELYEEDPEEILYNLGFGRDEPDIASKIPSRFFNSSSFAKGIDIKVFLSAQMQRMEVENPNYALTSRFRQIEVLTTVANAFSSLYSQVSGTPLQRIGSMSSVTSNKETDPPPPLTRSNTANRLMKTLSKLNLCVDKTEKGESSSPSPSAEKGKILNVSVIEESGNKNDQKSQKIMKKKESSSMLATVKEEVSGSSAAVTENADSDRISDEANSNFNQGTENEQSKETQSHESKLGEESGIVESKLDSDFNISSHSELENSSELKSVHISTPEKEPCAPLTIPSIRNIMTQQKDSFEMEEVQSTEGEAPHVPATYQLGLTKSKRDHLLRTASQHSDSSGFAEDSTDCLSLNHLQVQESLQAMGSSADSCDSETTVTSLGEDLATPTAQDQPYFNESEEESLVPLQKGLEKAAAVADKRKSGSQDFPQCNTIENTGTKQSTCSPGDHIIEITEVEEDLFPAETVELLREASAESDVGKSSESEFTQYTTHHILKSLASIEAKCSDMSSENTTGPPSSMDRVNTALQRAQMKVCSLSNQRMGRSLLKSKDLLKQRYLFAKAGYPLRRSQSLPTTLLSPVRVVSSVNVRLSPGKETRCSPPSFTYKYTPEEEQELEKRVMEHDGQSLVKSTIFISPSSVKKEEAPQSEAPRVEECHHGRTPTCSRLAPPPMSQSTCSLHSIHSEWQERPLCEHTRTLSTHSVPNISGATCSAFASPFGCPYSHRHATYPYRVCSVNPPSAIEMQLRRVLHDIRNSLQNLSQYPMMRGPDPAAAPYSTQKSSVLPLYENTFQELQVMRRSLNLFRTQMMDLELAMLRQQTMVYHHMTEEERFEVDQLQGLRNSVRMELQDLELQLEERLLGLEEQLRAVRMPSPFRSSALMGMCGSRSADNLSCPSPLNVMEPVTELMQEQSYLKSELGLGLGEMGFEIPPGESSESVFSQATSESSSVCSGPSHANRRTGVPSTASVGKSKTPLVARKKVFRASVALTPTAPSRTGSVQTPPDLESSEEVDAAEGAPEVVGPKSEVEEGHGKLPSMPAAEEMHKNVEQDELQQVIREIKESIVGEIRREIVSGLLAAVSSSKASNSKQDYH
Chain of UniProt Q9BQD3 (Q9BQD3 whole entry, looked up): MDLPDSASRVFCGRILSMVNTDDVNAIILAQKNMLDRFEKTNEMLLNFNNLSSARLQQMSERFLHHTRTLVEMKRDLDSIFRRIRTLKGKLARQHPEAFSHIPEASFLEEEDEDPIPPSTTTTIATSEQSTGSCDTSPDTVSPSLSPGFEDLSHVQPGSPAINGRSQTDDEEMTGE
Chain of UniProt P43361 (P43361 whole entry, looked up): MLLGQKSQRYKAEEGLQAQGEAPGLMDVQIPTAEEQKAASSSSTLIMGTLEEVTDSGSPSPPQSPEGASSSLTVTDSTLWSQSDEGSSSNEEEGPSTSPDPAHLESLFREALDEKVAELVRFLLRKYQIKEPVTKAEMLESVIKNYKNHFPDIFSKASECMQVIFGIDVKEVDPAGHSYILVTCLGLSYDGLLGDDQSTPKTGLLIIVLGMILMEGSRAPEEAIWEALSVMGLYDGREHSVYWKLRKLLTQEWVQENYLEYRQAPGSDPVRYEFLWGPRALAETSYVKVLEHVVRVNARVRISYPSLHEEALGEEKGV
Chain of UniProt A4D2B0 (A4D2B0 whole entry, looked up): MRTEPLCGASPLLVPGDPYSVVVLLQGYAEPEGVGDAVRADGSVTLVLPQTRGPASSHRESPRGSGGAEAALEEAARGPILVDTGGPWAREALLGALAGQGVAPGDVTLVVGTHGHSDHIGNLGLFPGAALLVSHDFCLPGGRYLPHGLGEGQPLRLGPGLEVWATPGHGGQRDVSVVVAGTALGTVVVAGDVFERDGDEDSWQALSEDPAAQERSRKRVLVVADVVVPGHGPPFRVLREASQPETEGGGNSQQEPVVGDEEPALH
Chain of UniProt P13473 (P13473 whole entry, looked up): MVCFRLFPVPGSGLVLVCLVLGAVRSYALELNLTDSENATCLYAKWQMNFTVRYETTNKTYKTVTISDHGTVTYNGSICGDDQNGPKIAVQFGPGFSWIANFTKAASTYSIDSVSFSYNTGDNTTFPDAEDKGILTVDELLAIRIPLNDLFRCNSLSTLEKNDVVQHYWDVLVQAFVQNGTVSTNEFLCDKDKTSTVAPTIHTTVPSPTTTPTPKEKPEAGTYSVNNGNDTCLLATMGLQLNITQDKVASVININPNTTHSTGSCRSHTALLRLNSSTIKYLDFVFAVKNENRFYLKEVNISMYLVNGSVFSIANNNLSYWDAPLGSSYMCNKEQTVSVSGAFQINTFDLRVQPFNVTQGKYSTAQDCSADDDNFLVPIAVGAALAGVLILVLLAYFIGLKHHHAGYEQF
Chain of UniProt Q9Y5V3 (Q9Y5V3 whole entry, looked up): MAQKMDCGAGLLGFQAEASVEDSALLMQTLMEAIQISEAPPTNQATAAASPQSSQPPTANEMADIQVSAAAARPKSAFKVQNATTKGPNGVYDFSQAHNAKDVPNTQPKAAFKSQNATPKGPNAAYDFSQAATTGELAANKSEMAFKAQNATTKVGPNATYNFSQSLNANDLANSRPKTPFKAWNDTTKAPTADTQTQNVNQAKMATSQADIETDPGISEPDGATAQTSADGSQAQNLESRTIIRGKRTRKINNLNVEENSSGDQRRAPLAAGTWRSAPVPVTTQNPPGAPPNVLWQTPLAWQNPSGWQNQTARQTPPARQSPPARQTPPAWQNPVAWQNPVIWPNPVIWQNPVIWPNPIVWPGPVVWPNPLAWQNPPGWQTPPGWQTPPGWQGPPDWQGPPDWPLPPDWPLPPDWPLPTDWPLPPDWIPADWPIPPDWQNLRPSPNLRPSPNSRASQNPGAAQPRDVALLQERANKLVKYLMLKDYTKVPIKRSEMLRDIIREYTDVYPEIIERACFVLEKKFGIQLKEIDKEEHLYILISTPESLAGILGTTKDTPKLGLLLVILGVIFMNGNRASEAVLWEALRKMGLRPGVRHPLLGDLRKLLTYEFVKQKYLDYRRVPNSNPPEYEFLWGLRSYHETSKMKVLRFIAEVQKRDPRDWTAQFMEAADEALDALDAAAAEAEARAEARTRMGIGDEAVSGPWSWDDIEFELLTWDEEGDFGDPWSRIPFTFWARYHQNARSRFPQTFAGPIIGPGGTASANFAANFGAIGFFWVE
Chain of UniProt Q8WYH8 (Q8WYH8 whole entry, looked up): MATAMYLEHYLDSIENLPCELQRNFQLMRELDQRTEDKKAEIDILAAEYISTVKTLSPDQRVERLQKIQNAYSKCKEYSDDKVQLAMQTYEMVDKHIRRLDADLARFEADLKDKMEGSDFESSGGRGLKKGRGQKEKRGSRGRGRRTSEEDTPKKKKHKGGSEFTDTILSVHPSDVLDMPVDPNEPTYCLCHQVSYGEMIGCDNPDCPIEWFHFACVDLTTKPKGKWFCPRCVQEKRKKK
Chain of UniProt Q9UPY8 (Q9UPY8 whole entry, looked up): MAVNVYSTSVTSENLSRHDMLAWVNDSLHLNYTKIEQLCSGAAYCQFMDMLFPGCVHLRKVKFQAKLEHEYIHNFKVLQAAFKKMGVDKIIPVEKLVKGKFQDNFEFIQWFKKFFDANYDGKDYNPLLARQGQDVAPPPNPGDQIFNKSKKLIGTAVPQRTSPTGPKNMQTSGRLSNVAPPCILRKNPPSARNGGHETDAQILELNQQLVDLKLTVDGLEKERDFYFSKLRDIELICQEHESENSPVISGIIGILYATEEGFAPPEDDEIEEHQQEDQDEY
Chain of UniProt O00214 (O00214 whole entry, looked up): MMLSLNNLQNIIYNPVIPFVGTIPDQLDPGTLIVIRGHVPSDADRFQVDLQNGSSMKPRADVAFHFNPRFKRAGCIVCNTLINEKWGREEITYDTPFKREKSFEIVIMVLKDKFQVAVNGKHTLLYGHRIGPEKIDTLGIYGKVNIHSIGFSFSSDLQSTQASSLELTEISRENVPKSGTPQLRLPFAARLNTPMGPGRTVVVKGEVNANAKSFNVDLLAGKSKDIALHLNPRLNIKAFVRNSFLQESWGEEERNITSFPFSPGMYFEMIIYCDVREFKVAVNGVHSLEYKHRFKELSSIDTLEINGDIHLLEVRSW
Chain of UniProt P24592 (P24592 whole entry, looked up): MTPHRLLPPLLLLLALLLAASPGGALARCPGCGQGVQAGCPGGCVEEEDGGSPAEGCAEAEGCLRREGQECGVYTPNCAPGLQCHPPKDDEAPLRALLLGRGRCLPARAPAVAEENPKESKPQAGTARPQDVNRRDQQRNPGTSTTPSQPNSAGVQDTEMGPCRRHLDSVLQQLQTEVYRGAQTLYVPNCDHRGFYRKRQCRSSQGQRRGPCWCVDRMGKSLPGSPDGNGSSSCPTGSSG

log2 fold change, inactive:
KXD1 (UniProt Q9BQD3) 0.092, ITPRID2 (UniProt P28290) -0.125, KIF1B isoform 3 (UniProt O60333) -0.244, MAGED1 isoform 2 (UniProt Q9Y5V3) -0.236, MAP4K4 isoform 6 (UniProt O95819) -0.052, LGALS8 isoform 2 (UniProt O00214) -0.013, MBLAC1 (UniProt A4D2B0) 0.029, IGFBP6 (UniProt P24592) 0.189, MFAP3 (UniProt P55082) -0.115, LAMP2 isoform 2 (UniProt P13473) -0.082, MAGEA8 (UniProt P43361) 0.031, LSR (UniProt M0QZL9) 0.024, MFSD8 (UniProt Q8NHS3) 0.045

These targets were tested with CCCS(=O)(=O)Nc1ccc(F)c(C(=O)c2c[nH]c3ncc(Cl)cc23)c1F in the same assay as above.
How it was run: as §1

log2 fold change, inactive:
KXD1 (UniProt Q9BQD3) 0.059, ITPRID2 (UniProt P28290) -0.097, LSR isoform 3 (UniProt Q86X29) 0.158, MARCHF3 (UniProt Q86UD3) -0.01, IKZF1 (UniProt R9R4D9) 0.033, MAGED1 isoform 2 (UniProt Q9Y5V3) 0.198, MAPRE3 isoform 2 (UniProt Q9UPY8) 0.029, MBLAC1 (UniProt A4D2B0) -0.008, KIZ (UniProt Q2M2Z5) -0.181, MAP4K2 (UniProt Q12851) 0.043, LAMP2 isoform 2 (UniProt P13473) -0.093, MAGEA8 (UniProt P43361) 0.197, ING5 (UniProt Q8WYH8) -0.011, MED29 (UniProt Q9NX70) 0.131, MFSD8 (UniProt Q8NHS3) 0.151, MELK (UniProt Q14680) 0.02, MCOLN3 (UniProt Q8TDD5) 0.014, MGRN1 isoform 2 (UniProt O60291) -0.307
